Source: PubChem (several laboratories)
Hits are enriched below; roughly 2.2% of the tested compounds scored in any of these assays.
IEC-6 cytotox: cytotoxicity in IEC-6 intestinal epithelial cells, primary screen, cytotoxicity control for KLF5 inhibitor project, cell-based, luminescence | IEC-6 cytotoxicity, luminescence viability | inhibition, % at 5 µM | actives 0.78% (n = 290,000) | AID 1825, 2009; in the data active = inhibition above about 22%;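 also: 0% = plate median of test compound wells and 100% = cytotoxic reference compound wells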
KLF5 inh: KLF5 expression inhibitors, primary screen, DLD-1 cells, luminescence; DLD-1 KLF5 promoter-luciferase reporter; inhibition, % at 5 µM; AID 1700, 2009; actives 0.23% (n = 290,000);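 active = inhibition above a per-plate limit of that plate's mean compound inhibition plus 3 SD, cut at about 60% in these data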;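 also: 0% = DMSO wells and 100% = LY294002 at 200 µM; higher means less KLF5 promoter-driven luciferase light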
Ba/F3 V617F tox: reduced viability of JAK2V617F-dependent Ba/F3 cells, primary screen, JAK2V617F inhibitor project, cell-based, Ba/F3 EpoR-JAK2V617F, luminescence; actives 1.1% (n = 220,000); AID 1446, 2008; inhibition, % at 5.6 µM; ATP luminescence;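 active = inhibition above the campaign mean plus 3 SD over all tested compounds, cut at about 24% in these data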;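 also: cytokine-independent growth of Ba/F3 cells driven by EpoR plus mutant JAK2; 0% = DMSO-treated cells and 100% = JAK inhibitor I control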
aSyn 5UTR inh: MLPCN primary screen, SNCA 5' untranslated region. AID 1813, 2009. actives 0.82% (n = 300,000). inhibition, % (tested at 7.5 µM). alpha-synuclein 5'UTR reporter, inhibitor activity; in the data active = inhibition above about 60%;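 also: H4 neuroglioblastoma cells stably carrying SNCA 5'UTR luciferase fusion; 0% = DMSO wells and 100% = positive control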
BaF3 tox: parental Ba/F3 cell viability inhibition, counter-screen for JAK2V617F inhibitor project, murine pro-B, CellTiter-Glo luminescence | inhibition, % at 5.6 µM | actives 1.1% (n = 220,000) | CellTiter-Glo ATP luminescence | AID 1486, 2009;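 active = inhibition above a per-campaign cutoff, the mean inhibition of all tested compounds plus 3 SD, cut at about 27% in these data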;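 also: 0% = DMSO wells and 100% = JAK Inhibitor I control wells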
APP 5UTR inh: inhibitors of APP translation via 5'UTR reporter, primary screen, APP 5'UTR luciferase, SH-SY5Y cells. actives 0.82% (n = 190,000). SH-SY5Y APP 5'UTR-luciferase reporter, luminescence. inhibition, % at 2 µM. AID 1285, 2008;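 active = inhibition above a set limit, derived from the sample mean plus 3 SD, cut at about 45% in these data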
* = called active by the depositor.

CCN(Cc1ccncc1)C(=S)Nc1ccc(Cl)cc1 was read as IEC-6 cytotox 2.1, KLF5 inh 14.9, Ba/F3 V617F tox 24.0*, aSyn 5UTR inh 6.5, BaF3 tox 26.9* and APP 5UTR inh -11.8.
Screening O=C(O)CCSc1ncnc2sc(-c3ccccc3)cc12 returned IEC-6 cytotox 0.7, KLF5 inh 10.0, Ba/F3 V617F tox -6.4, aSyn 5UTR inh 88.2* and BaF3 tox -2.2.
Cc1ccc(S(=O)(=O)CC2CSc3nc4ccccc4n32)cc1 (stereo not given) was read as IEC-6 cytotox 10.0, KLF5 inh 41.6, Ba/F3 V617F tox 58.1*, aSyn 5UTR inh -12.6 and BaF3 tox 72.2*.
Screening CC(=O)C1=NN(c2ccccc2)C(c2cccs2)N1c1ccc(N(C)C)cc1 (stereo not given) returned IEC-6 cytotox 7.9, KLF5 inh -87.3, Ba/F3 V617F tox 81.5*, aSyn 5UTR inh 2.2, BaF3 tox 70.4* and APP 5UTR inh -10.3.
CN1CCN(NC(=S)NC2CCCCC2)CC1 was read as IEC-6 cytotox 1.3, KLF5 inh -2.5, Ba/F3 V617F tox 4.6, aSyn 5UTR inh 12.1, BaF3 tox 8.9 and APP 5UTR inh -2.7.
For O=C(O)CCCN1C(=O)C2C3CC(C2C1=O)C1C(c2ccccc2)c2sc(=O)n(-c4ccccc4)c2SC31 (stereo not given) the results were IEC-6 cytotox -5.7, KLF5 inh -3.1, Ba/F3 V617F tox 5.0, aSyn 5UTR inh 19.5, BaF3 tox 7.9 and APP 5UTR inh 3.5.
For Cc1ccc(N2C(=O)Nc3ccccc3C2(O)C(=O)N2CCN(c3ccccn3)CC2)cc1C (stereo not given) the results were IEC-6 cytotox -1.7, KLF5 inh -2.2, Ba/F3 V617F tox -2.3, aSyn 5UTR inh -11.7, BaF3 tox 5.3 and APP 5UTR inh -2.4.
Screening CCN(CC)c1ccc(/C=N/NC(=O)Cc2cccs2)c(O)c1 returned IEC-6 cytotox 7.4, KLF5 inh -18.7, Ba/F3 V617F tox 0.8, aSyn 5UTR inh inconclusive, BaF3 tox 8.1 and APP 5UTR inh 63.8*.
For CC/C(=N\NC(=O)c1cc(C)nc2ccccc12)c1ccc(C)s1 the results were IEC-6 cytotox 3.2, KLF5 inh 5.4, Ba/F3 V617F tox 8.1, aSyn 5UTR inh 11.5, BaF3 tox -1.1 and APP 5UTR inh 76.5*.
`CCCCn1c2c(c(=N)c3ccccc31)CCC2` gave IEC-6 cytotox 3.1, KLF5 inh -9.7, Ba/F3 V617F tox 71.3*, aSyn 5UTR inh 17.5 and BaF3 tox 60.8*.
Screening Cc1cc(C)c2cc(C=O)c(Cl)nc2c1 returned IEC-6 cytotox 6.2, KLF5 inh -12.0, Ba/F3 V617F tox 0.9, aSyn 5UTR inh -7.3, BaF3 tox 2.8 and APP 5UTR inh 93.2*.
Screening CC(C)CCn1nc(C(=O)Nc2nc3c(s2)CCCC3)c2ccccc2c1=O returned IEC-6 cytotox 9.4, KLF5 inh -18.9, Ba/F3 V617F tox -3.2, aSyn 5UTR inh 67.6*, BaF3 tox 1.8 and APP 5UTR inh 7.0.
For CCC(=O)N1CCc2cc(S(=O)(=O)NCCCN3CCN(Cc4ccccc4)CC3)ccc21 the results were IEC-6 cytotox -1.4, KLF5 inh -26.3, Ba/F3 V617F tox -3.0, aSyn 5UTR inh 10.2, BaF3 tox 2.0 and APP 5UTR inh -22.4.
`CCN(CC)C(=S)Nc1ccc(Cl)c(Cl)c1` gave IEC-6 cytotox 3.1, KLF5 inh -14.0, Ba/F3 V617F tox 17.8, aSyn 5UTR inh -11.6, BaF3 tox 31.8* and APP 5UTR inh 15.7.
`Cc1cccc(NC(=S)N(CCN(C)C)Cc2cc3cccc(C)c3[nH]c2=O)c1` gave IEC-6 cytotox -0.6, KLF5 inh -24.8, Ba/F3 V617F tox -3.7, aSyn 5UTR inh 2.1, BaF3 tox 1.7 and APP 5UTR inh 10.9.
CCN1CCN(/C=N/c2nc3c(s2)CCCC3)CC1 was read as IEC-6 cytotox 1.2, KLF5 inh -26.4, Ba/F3 V617F tox -2.6, aSyn 5UTR inh 65.6*, BaF3 tox 2.1 and APP 5UTR inh -76.3.
`CCOC(=O)Cc1csc(NC(=O)c2c(O)c3ccccc3n(CC(C)C)c2=O)n1` gave IEC-6 cytotox -4.1, KLF5 inh -33.7, Ba/F3 V617F tox -4.5, aSyn 5UTR inh 74.6* and BaF3 tox -0.3.
